# Reference: PubChem BioAssay (NCATS)
# Inconclusive results are not listed. The source made the active and inactive calls. The call rests on the fitted dose curve; in most records, active means well fitted curve in the direction sought with a large enough effect; inconclusive means small, poorly fitted or top-dose-only effect, or another doubt; inactive means no such curve, though single readings can be large; an effect the other way counts as inactive or inconclusive.
# Columns and labels:
# [1] = test system: Zika virus NS2B-NS3 protease (linked construct); experiment: Primary screen NINDS Rhodamine qHTS for Zika virus inhibitors (AID 1347160); further: potency means the concentration at half of the fitted maximal effect; nearly all actives have a fitted effect of over 55% in size
# Summary of the method: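 Kinetic fluorescence (Ex 480 nm, Em 540 nm) over 15 min with 1.5 microM Rhodamine110 peptide and 25 nM linked protease.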
# [2] = OV-KATE Cancer Cell Toxicity qHTS against the NCATS CANVASS Library (AID 1347345); further: potency means the concentration at half of the fitted maximal effect
# Summary of the method: (§1)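 ATP content after 72 h treatment, detected by CellTiter-Glo luminescence (15min room-temperature development), reflects cell viability. Wells contained 1000 cells and received compounds at 11 concentrations.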
# [3] = HPAF-II Cancer Cell Toxicity qHTS against the NCATS CANVASS Library (AID 1347346); further: potency means the concentration at half of the fitted maximal effect; nearly all actives have a fitted effect of over 55% in size
# Summary of the method: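 HPAF-II cells at 1000 cells/well were treated with an 11-point concentration series for 72 hours at 37 degrees C. Viability read by CellTiter-Glo luminescence.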
# [4] = UWB1.289 Cancer Cell Toxicity qHTS against the NCATS CANVASS Library (AID 1347347); further: potency means the concentration at half of the fitted maximal effect; nearly all actives have a fitted effect of over 60% in size
# Summary of the method: as §1
# [5] = OV-SAHO Cancer Cell Toxicity qHTS against the NCATS CANVASS Library (AID 1347348); further: potency means the concentration at half of the fitted maximal effect; nearly all actives have a fitted effect of over 55% in size
# Summary of the method: as §1
# [6] = Panc-1005 Cancer Cell Toxicity qHTS against the NCATS CANVASS Library (AID 1347349); further: potency means the concentration at half of the fitted maximal effect; nearly all actives have a fitted effect of over 60% in size
# Summary of the method: as §1
# [7] = COV-362 Cancer Cell Toxicity qHTS against the NCATS CANVASS Library (AID 1347352); further: potency means the concentration at half of the fitted maximal effect
# Summary of the method: (§2)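 Cells at 1000/well were given compound 4 h after plating in an 11-point series. Viability was read by CellTiter-Glo luminescence after 72 h at 37 degrees C.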
# [8] = UWB1.289-WTBRCA1 Cancer Cell Toxicity qHTS against the NCATS CANVASS Library (AID 1347354); further: potency means the concentration at half of the fitted maximal effect
# Summary of the method: as §2
# [9] = HEK293 18hr Apoptosis Induction qHTS against the NCATS CANVASS Library (AID 1347357); further: potency means the concentration at half of the fitted maximal effect
# Summary of the method: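 Natural products applied to HEK293 for 18 hr; Caspase-Glo 3/7 readout.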
# [10] = HEK293 24hr Apoptosis Induction qHTS against the NCATS CANVASS Library (AID 1347359); further: potency means the concentration at half of the fitted maximal effect
# Summary of the method: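 Caspase-3/7 activation measured as luminescence from the DEVD-based Caspase-Glo reagent, 15 min at room temperature, following 24-hour compound treatment of HEK293 cells.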
# [11] = test system: NAD(P)H diaphorase (Clostridium kluyveri); experiment: Diaphorse counterscreen qHTS: Assay Interference Panel against the NCATS CANVASS Library (AID 1347362)
# Summary of the method: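 Counterscreen for coupling-enzyme interference: resorufin fluorescence from resazurin/NADH turnover, read after 5 min at room temperature. Compounds were tested over an 11-point series after 15 min dark preincubation with diaphorase in PBS-Tween.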
# [12] = molecular target: Luciferin 4-monooxygenase (Photinus pyralis) (UniProt P08659); experiment: Firefly luciferase counterscreen qHTS: Assay Interference Panel against the NCATS CANVASS Library (AID 1347363); further: series mostly up to about 57 µM
# Summary of the method: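 Luminescence inhibition readout: compounds (11-point qHTS) sat 15 min at room temperature with substrate mix (0.013 mM luciferin and ATP), then firefly luciferase was added and signal read 5 min later.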
# [13] = SDT Cancer Cell Toxicity qHTS against the NCATS CANVASS Library (AID 1347365); further: potency means the concentration at half of the fitted maximal effect; nearly all actives have a fitted effect of over 60% in size
# Summary of the method: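 SDT dog glioma cells (500/well) exposed to an 11-point compound series for 72 hr at 37C, 5% CO2. Cytotoxicity read as ATP content by CellTiterGlo luminescence; bortezomib titration as control.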
# [14] = KB-3-1 Cancer Cell Toxicity qHTS against the NCATS CANVASS Library (AID 1347366); further: potency means the concentration at half of the fitted maximal effect; nearly all actives have a fitted effect of over 75% in size
# Summary of the method: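 Cytotoxicity toward KB-3-1 cells (500/well, DMEM + 10% FBS) was scored by CellTiter-Glo luminescence following 72 hr exposure at 37C, with bortezomib titrated as control.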
# [15] = G06 Cancer Cell Toxicity qHTS against the NCATS CANVASS Library (AID 1347368); further: potency means the concentration at half of the fitted maximal effect; nearly all actives have a fitted effect of over 60% in size
# Summary of the method: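 G06 dog glioma cells, 500 per well, exposed 72 hr at 37C, 5% CO2 to compounds in an 11-point series. Cytotoxicity read as ATP content by CellTiterGlo luminescence.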
# [16] = MCF7 Cancer Cell Toxicity qHTS against the NCATS CANVASS Library (AID 1347369); further: potency means the concentration at half of the fitted maximal effect
# Summary of the method: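 This 72 hr qHTS scored MCF7 viability by CellTiterGlo luminescence, with 500 cells/well; bortezomib titration ran as control.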
# [17] = J3T Cancer Cell Toxicity qHTS against the NCATS CANVASS Library (AID 1347371); further: potency means the concentration at half of the fitted maximal effect
# Summary of the method: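 J3T dog glioma cells, 500 per well, treated 72 h at 37C with compounds (11-point qHTS); viability from ATP content by CellTiterGlo luminescence; bortezomib titration as control.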
# [18] = molecular target: Nuclear receptor subfamily 1 group I member 3 (Homo sapiens) (UniProt Q14994); experiment: qHTS for Constitutive Androstane Receptor (CAR) Antagonist screened against the NCATS CANVASS Library (AID 1347372); further: potency means the concentration at half of the fitted maximal effect
# Summary of the method: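 HepG2-CYP2B6-hCAR double-stable cells plated, 4hr attach; cpd pin-transferred; CITCO 50 nM final; 24hr 37C/5% CO2; CellTiter-Fluor 1hr (fluorescence), then ONE-Glo luminescence.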
# [19] = molecular target: Nuclear receptor subfamily 1 group I member 3 (Homo sapiens) (UniProt Q14994); experiment: qHTS for Constitutive Androstane Receptor (CAR) Agonist screened against the NCATS CANVASS Library (AID 1347373);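 further: every well also contained 1.5 µM PK11195 alongside the test compound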
# Summary of the method: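 HepG2 cells stably carrying hCAR and a CYP2B6-2.2kb luciferase reporter, treated 24hr at 37C with compounds plus 1.5uM PK11195; activation by ONE-Glo luminescence, viability by CellTiter-Fluor.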
# [20] = qHTS for Inflammasome Signaling Inhibitors: IL-1-beta AlphaLISA screen against the NCATS CANVASS Library (AID 1347379)
# Summary of the method: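 THP-1 cells pretreated 1 hr with compound (up to 57.5 uM final), then stimulated with LPS (250 ng/mL final) and ATP (1.25 mM final). Secreted IL-1B measured by AlphaLISA after 16 hr; glyburide as positive control.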
# [21] = qHTS for Antimalaria activity screened against the NCATS CANVASS Library (AID 1347380); further: potency means the concentration at half of the fitted maximal effect; nearly all actives have a fitted effect of over 40% in size
# Summary of the method: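 Red blood cells infected with P. falciparum Dd2 (2.5% hematocrit final, 0.3% parasitemia) were exposed to compounds in an 11-point qHTS series for 72 hr at 37C under 5% O2 and 5% CO2. Lysis buffer with SYBR Green was then added for 18 hr, and fluorescence was read at 485/535 nm.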
# [22] = Inflammasome Signaling qHTS Counterscreen: IL-1-beta AlphaLISA counterscreen against the NCATS CANVASS Library (AID 1347381);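 further: cell-free check with purified IL-1β in medium and no THP-1 cells; series mostly up to about 57 µM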
# Summary of the method: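 Cell-free interference check: compounds added to medium spiked with 4 pg purified IL-1β. Anti-IL-1β acceptor beads (6 ug/mL) with 0.6 nM biotinylated antibody added for 1 h at RT, then streptavidin donor beads (24 ug/mL) for 30 min in the dark. AlphaLISA read at 680/615 nm.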
# [23] = qHTS assay for small molecule disruptors of mitochondrial membrane potential screened against the NCATS CANVASS Library (AID 1347389)
# Summary of the method: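 HepG2 cells (2,000/well) plated overnight, then exposed to compounds in 11-point qHTS series for 1 h at 37C before 30 min Mito-MPS dye; depolarization read as fall in red aggregate (590 nm) to green monomer (535 nm) fluorescence.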
# [24] = Secretion counterscreen for inhibitors of the SERCaMP assay screened against the NCATS CANVASS Library (AID 1347390)
# Summary of the method: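 Natural products are titrated in an 11-point series up to 77 uM onto SH-SY5Y-GLuc STOP cells for 20 h. Secreted reporter activity is measured as coelenterazine-driven luminescence, with Brefeldin A on each plate.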
# [25] = qHTS for activators of dead-cell proteases activity screened against the NCATS CANVASS Library (AID 1347392);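 further: luminescence from protease leaking out of membrane-damaged cells cleaving impermeant substrate; potency means the concentration at half of the fitted maximal effect; rising signal means more cytotoxicity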
# Summary of the method: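 Compounds are pin-transferred onto attached HepG2 cells, giving 11 final concentrations. After 5 h at 37C, AAF-aminoluciferin reagent is added and luminescence is recorded at room temperature.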
# [26] = Vero-766 cells viability qHTS against the NCATS CANVASS Library: Counterscreen for Zika virus inhibition assay (AID 1347394)
# Summary of the method: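 Counterscreen for toxicity: Vero 766 cells exposed 72 h to an 11-point compound series, viability by CellTiter-Glo.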
# Chain of Nuclear receptor subfamily 1 group I member 3 (Homo sapiens) (Q14994 whole entry, looked up): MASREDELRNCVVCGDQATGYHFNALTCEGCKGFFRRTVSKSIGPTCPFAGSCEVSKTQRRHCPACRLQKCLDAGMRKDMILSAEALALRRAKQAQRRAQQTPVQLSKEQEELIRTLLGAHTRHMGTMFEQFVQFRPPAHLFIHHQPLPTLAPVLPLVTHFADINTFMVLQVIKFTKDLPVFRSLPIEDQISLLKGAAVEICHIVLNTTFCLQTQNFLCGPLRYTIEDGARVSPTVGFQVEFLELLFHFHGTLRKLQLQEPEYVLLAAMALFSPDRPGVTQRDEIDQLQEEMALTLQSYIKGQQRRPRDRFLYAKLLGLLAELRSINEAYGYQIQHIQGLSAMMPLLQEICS
# Chain of Luciferin 4-monooxygenase (Photinus pyralis) (P08659 whole entry, looked up): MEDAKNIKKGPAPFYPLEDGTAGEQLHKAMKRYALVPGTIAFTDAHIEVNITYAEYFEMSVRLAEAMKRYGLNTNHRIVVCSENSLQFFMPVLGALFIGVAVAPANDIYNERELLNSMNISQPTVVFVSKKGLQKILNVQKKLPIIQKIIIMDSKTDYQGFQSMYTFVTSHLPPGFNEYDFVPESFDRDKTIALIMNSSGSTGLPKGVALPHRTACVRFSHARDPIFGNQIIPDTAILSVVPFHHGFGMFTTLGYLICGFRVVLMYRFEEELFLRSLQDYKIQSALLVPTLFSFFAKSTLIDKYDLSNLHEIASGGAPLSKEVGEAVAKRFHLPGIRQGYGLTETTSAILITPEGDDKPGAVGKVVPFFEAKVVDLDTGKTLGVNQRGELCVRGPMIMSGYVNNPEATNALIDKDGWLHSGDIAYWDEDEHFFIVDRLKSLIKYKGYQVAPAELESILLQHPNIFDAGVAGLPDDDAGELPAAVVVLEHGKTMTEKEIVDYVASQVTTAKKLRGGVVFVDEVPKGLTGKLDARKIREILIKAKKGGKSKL
smiles,measurement,setting,value
C[C@@H]1CC[C@@H](c2ccoc2)N2C[C@@]3(CC[C@@H]12)CS[C@@]1(CC[C@H]2[C@H](C)CC[C@@H](c4ccoc4)N2[C@@H]1O)C3,Potency,[1],31.1 µM (active)
same,Potency,[2],7.47 µM (active)
same,Potency,[3],2.98 µM (active)
same,Potency,[4],6.66 µM (active)
same,Potency,[5],5.94 µM (active)
same,Potency,[6],5.3 µM (active)
same,Potency,[7],7.47 µM (active)
same,Potency,[8],8.38 µM (active)
same,Potency,[9],8.33 µM (active)
same,Potency,[10],10.5 µM (active)
same,outcome,[11],inactive
same,outcome,[12],inactive
same,Potency,[13],6.62 µM (active)
same,Potency,[14],8.33 µM (active)
same,Potency,[15],7.43 µM (active)
same,Potency,[16],11.7 µM (active)
same,Potency,[17],9.35 µM (active)
same,Potency,[18],8.31 µM (active)
same,outcome,[19],inactive
same,Potency,[20],8.63 µM (active)
same,Potency,[21],1.88 µM (active)
same,outcome,[22],inactive
same,Potency,[23],13.2 µM (active)
same,Potency,[24],12.2 µM (active)
same,Potency,[25],11.7 µM (active)
same,Potency,[26],7.41 µM (active)
